Measured values from the supplement of paper PMC3334620.
In all, about 33,000 sequences were measured (“E-score (-0.5 to 0.5)”: median about -0.017, highest 2% from about 0.3 on). This is one part of a sample in which the highest values are shown more often than they occur.

Target: T1, Sut1 (UniProt P53032)
T1 sequence: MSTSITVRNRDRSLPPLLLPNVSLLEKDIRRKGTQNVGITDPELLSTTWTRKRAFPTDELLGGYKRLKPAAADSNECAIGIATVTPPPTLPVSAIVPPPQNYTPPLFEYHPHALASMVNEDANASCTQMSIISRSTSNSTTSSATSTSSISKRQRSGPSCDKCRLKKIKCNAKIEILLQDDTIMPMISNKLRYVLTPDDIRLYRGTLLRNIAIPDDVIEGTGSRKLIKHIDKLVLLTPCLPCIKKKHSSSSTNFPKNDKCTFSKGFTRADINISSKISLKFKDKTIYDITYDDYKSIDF
Test: PBM E-score (8-mer binding enrichment) (E-score (-0.5 to 0.5)); higher = stronger / more preferred TF binding
Settings: protein concentration: 200 nM; construct: GST-full length
Protocol: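 Universal 'all 10-mer' protein binding microarrays (Agilent AMADID 015681) probed with GST-tagged S. cerevisiae TFs (full-length or DBD) made by in vitro transcription/translation (PURExpress), about 100-200 nM. Bound TF was detected with fluorescent anti-GST. Each ungapped 8-mer (which stands for itself and its reverse complement) is scored by the PBM enrichment score (E-score), a modified Wilcoxon-Mann-Whitney statistic from -0.5 to +0.5, computed with the Universal PBM Analysis Suite. Scale: above 0.35 generally sequence-specific binding.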

| Sequence | PBM E-score |
| --- | --- |
| CATTCCGG | 0.194 |
| GATTCGCA | 0.113 |
| GAAACTTC | 0.0956 |
| ACTCGGGC | -0.0385 |
| ACGGAGAA | 0.362 |
| ATTTCGGA | 0.396 |
| AGCGGAGA | 0.325 |
| GGAAATTA | 0.286 |
| CGAGTCCG | 0.426 |
| CTCCGTCA | 0.369 |
| CGAATATA | 0.231 |
| AGAGGGGG | -0.322 |
| CATTCGGA | 0.392 |
| ATATCTCC | 0.341 |
| TCCCCGAA | 0.228 |
| AACAATAA | 0.192 |
| AAAAGCAA | 0.242 |
| GCCTGGCA | -0.3 |
| CGATTCCA | 0.0585 |
| AATCTCCG | 0.454 |
| AGTGCATG | -0.0963 |
| AATTTACC | 0.143 |

| Sequence | PBM E-score |
| --- | --- |
| CCTTAAAA | 0.0539 |
| CTTTAAAC | 0.105 |
| AAATTATC | 0.281 |
| ATCACCTA | -0.13 |
| GGCAATTA | 0.0911 |
| AAATTCCA | 0.241 |
| GCCGGACC | 0.198 |
| ATCCGGTC | -0.00108 |
| CTCGGAGA | 0.419 |
| ATTAATTA | 0.188 |
| AGTCAGCA | -0.0199 |
| AGGCTCCC | -0.0884 |
| CACCCGGA | 0.251 |
| AATTTATA | 0.276 |
| GACGCCGC | -0.221 |
| CAGATGGG | -0.192 |
| AACAATAC | 0.0474 |
| GTTATAAA | 0.303 |
| TGCGTTAA | -0.00864 |
| CCGATAAA | 0.343 |
| GATGGAGA | 0.0416 |
| CGTGACCC | -0.111 |

| Sequence | PBM E-score |
| --- | --- |
| CTTGTATA | 0.166 |
| TGTCGGAA | 0.218 |
| GCGAGAAA | 0.0168 |
| AGTCGGAT | 0.173 |
| GCATTCGA | 0.0434 |
| CAACGGGA | 0.0235 |
| GACGCCTC | -0.125 |
| CAGTACGA | -0.0772 |
| TATACGAA | 0.194 |
| GGCAGAAA | 0.0918 |
| ATTTTACC | 0.352 |
| CCCCCGGA | 0.0624 |
| ATTCTCCA | -0.0299 |
| CTTCGCAA | -0.0605 |
| AATGATAG | 0.251 |
| GCGCTAGC | -0.26 |
| CGACATCA | 0.143 |
| CAGGAGTC | 0.0824 |
| CTCCGTTA | 0.335 |
| AGTAATAT | 0.312 |
| CCTTTGAA | -0.0516 |
| ATTTAACA | 0.213 |

| Sequence | PBM E-score |
| --- | --- |
| CACAAACG | 0.127 |
| CTGGTTTA | -0.0882 |
| TACACGGA | 0.335 |
| CAGAGAAC | -0.299 |
| CTCCGTAC | 0.331 |
| ACACAGAT | 0.00624 |
| ATGAATAC | 0.132 |
| CGGGCCCA | -0.109 |
| ATTAGATC | 0.0421 |
| ACGGAAAC | 0.0512 |
| CCCTGGTA | -0.336 |
| CAGGTTGC | -0.135 |
| CAGACTAG | -0.288 |
| AAGCCATC | 0.0153 |
| CCGGAAAA | 0.37 |
| GCTCTTAC | 0.132 |
| ATCGACCC | 0.0935 |
| TACAATGA | 0.153 |
| GCATACAA | 0.0888 |
| AGATTAAA | 0.324 |
| ACCCAGGA | -0.13 |
| CCGGAGAC | 0.328 |

| Sequence | PBM E-score |
| --- | --- |
| AATTGTCT | -0.0132 |
| CCGCGGAC | 0.274 |
| TATATATA | 0.381 |
| GATTCCGC | 0.0522 |
| AGCTCCGC | 0.331 |
| CTACCCAG | -0.18 |
| GCAGCAGA | -0.175 |
| GGACAGTA | 0.184 |
| GCCTAGGA | -0.122 |
| ACATACTA | 0.15 |
| ATACTATC | 0.202 |
| ATACGTTC | -0.101 |
| AATATATA | 0.325 |
| AACAAATG | 0.159 |
| CGCTCCGA | 0.317 |
| ACCCTATC | 0.0201 |
| CCGGATAA | 0.285 |
| CTGCGTTC | 0.0373 |
| CCGGAGAA | 0.397 |
| ACCGGTCT | -0.115 |
| AACTCGGT | 0.0362 |
